# Experimental data taken from the supplement of paper PMC6555819.
# Key:
# Test in all cases: PBM binding z-score (relative to random genomic background probes); higher = stronger binding; sequences stand for … in GC…GCGATTGACAGCGTAGAATGAAGG
# [1] = system: RARb homodimer (NR concentration 270 nM)
# Outline: (§1)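 Each nuclear receptor dimer, without ligand, was incubated for 1 h on custom Agilent 4×180K protein-binding microarrays. Binding was detected with antibodies against each partner (one per run), and scanned fluorescence was regression-normalized. The binding z-scores are referenced to random human genomic background probes.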
# [2] = system: RARg:RXRa (NR concentration 270 nM, RXRa partner concentration 90 nM)
# Outline: as §1
# [3] = system: RARg homodimer (NR concentration 270 nM)
# Outline: as §1
# [4] = system: RXRa DBDmut IVT, anti-RXR (DBD mutation: RXRa K156A/R161A, NR concentration 90 nM)
# Outline: as §1
# [5] = system: RXRa homodimer (NR concentration 180 nM)
# Outline: as §1
# [6] = system: THRa:RXRa (NR concentration 90 nM, RXRa partner concentration 90 nM)
# Outline: as §1
# [7] = system: THRa homodimer (NR concentration 90 nM)
# Outline: as §1
# [8] = system: VDR homodimer (NR concentration 270 nM)
# Outline: as §1
Sequence,PBM binding z-score [1],PBM binding z-score [2],PBM binding z-score [3],PBM binding z-score [4],PBM binding z-score [5],PBM binding z-score [6],PBM binding z-score [7],PBM binding z-score [8]
CAAACTAGGTCAAGGTCAACGTCGGTTTGTGCCA,5.65,6.16,6.86,2.58,5.91,4.62,4.3,3.89
CGAACTAGGTCATTGACAGGACAGGGAATAGTAA,2.89,4.58,4.36,2.18,2.59,2.99,1.01,1.02
TCGAGTAAGTTAGGGGCATTCAGAATGGCGTCGA,0.241,0.189,-0.154,0.53,0.495,1.08,-0.16,0.751
AGTCAAATTTCAGGACGAGGTAACGTAAAGCACG,0.179,0.276,0.438,-0.237,0.24,2.29,1.82,0.197
GCTGCTAGGGCAACTGATGGTCAGCTAAAGCTCG,0.973,0.792,1.27,-0.0325,-0.494,-0.0894,-1.3,-1.03
CGAACTAGGTCATTGCCAGGACAGTGAATAGTAA,2.72,4.1,4.21,2.5,2.73,3.32,1.54,1.49
TGTCAAAGATCAAAGGTAACGTAAGTATCCACAC,0.261,1.26,0.761,-0.668,2.36,1.54,-0.401,-0.267
CGCACTAGGTCAGAACAGGACAGTGAAGGATGAT,2.18,2.44,3.31,0.675,1.34,3.71,0.508,-0.275
ATCGGAAGGTCGACGAGGTGAGTATACACCGTTT,1.95,2.32,2.65,0.311,2.37,3.04,0.579,0.813
AGAGACAGGTGATGAAGGTAACTCAGGCTATCAT,0.746,0.284,0.541,-0.709,0.56,1.25,0.485,0.0584
CGAACTAGGTCATTGACAGGACAGTGATTAGTAA,2.83,4.5,4.52,2.49,2.47,2.9,1.05,1.52
ATCGAAAGGTCGAAGGTGATTATACCCACCCGAA,2.14,4.11,3.87,0.956,4.77,1.97,0.193,0.477
ATATGTAGGTTATTGGGTCATTCAGTTTGCGCAT,3.06,3.09,2.45,1.61,2.89,2.85,2.41,3.17
CCAACTGGGGCAGAAAGGTTACCATACCATCCGG,2.5,1.72,1.37,-0.546,1.76,1.06,0.0988,-0.202
GATACAGGGTTAAGGCCAGAGTACGCGTATTGAT,1.34,1.7,1.1,-0.0819,1.76,2.05,0.861,1.02
TTACCAAGGTGAGCTGAGGTCGTTCATCCAACTC,1.81,1.4,0.963,0.409,1.3,4.63,2.3,2.41
TCTTGTAGATCAAGCGGGTTAAGAAAGCCTGAGT,0.106,-0.294,-0.546,0.628,0.204,0.221,-0.488,-0.0254
AGTCAAAGTTCATCTAGGTAAAGTAAGATATGCT,3.76,5.67,6.09,4.8,5.07,3.07,0.199,5.29
TCTTGTAGATCAATAGACGTTAAGAAAGTGCGCT,-0.66,-0.0458,0.0391,0.88,-0.042,-0.347,-0.846,0.0604

Sequence,PBM binding z-score [1],PBM binding z-score [2],PBM binding z-score [3],PBM binding z-score [4],PBM binding z-score [5],PBM binding z-score [6],PBM binding z-score [7],PBM binding z-score [8]
TCGAGTAGGTTAGTCGGGGCATGCAGCCAACATA,0.498,-0.0315,-0.00519,0.0884,0.113,0.978,-0.26,-0.157
GCAACGAGGGCATTCGAGTTGATAGCATGGCGAT,0.663,0.926,1.45,3.01,0.65,3.31,-0.513,3.27
CCTACTGGACCATCAGGTCATTGATATCAACGTT,2.7,1.67,1.56,1.08,1.37,3.38,3.78,2.38
TGTCAAAGTTCAAAGGTAACGTATGTATCCACAC,3.78,6.21,5.94,4.28,6.97,3.08,-0.0625,3.87
CGTCCAAGGTCAATGCTAGGTCAGTGGAAGCATT,4.74,7.51,6.88,3.57,4.86,4.32,2.84,3.57
TGTCAAAGTTCAAAGGTAACGAAAGTATCCACAC,3.89,6.36,6.02,4.4,7.81,2.97,0.0782,4.73
AGAAGGAGGGCACGCTGAGTTGATAGCAGAGTAG,1.4,1.94,2.17,0.783,1.2,1.13,-0.112,1.04
CGTCGAAGTTCAACTAAGGTAACGTAAAGCACGC,2.89,3.53,3.67,3.86,2.69,4.97,2.11,2.88
AATACAGGGTCACTAGACCAGAGTAGGTACGAAT,2.96,4.98,4.81,2.68,5.91,3.24,1.08,2.54
TCATATAGGTAAATGCTAGGTGAAGGTCCGATCT,0.576,0.474,0.349,1.34,0.65,1.43,0.583,0.324
CCTTACGGGTCAAGGGTATAGCACGGGTGGTACG,3.17,4.8,4.86,0.672,5.32,2.38,0.0653,0.904
TAACCAAGGTGAAAGGTCGTTGATGCACGCCTTG,2.82,4.47,2.52,0.794,6.28,3.33,0.878,1.5
CCTAGAAGGCCAATCTGGGTCACTCAAGGCTTGA,2.78,1.98,2.37,0.567,1.55,4.27,0.262,0.0868
TGTCAAAGTTCCAAGGTAACGTAAGTATCCACAC,0.222,0.298,0.719,-0.251,0.443,1.72,1.09,-0.0741
CCGACTGGGGCAAGCTTACCATAACGCACAGCCA,-0.00597,0.179,0.523,0.00515,-0.0329,-0.39,-0.624,-0.428
CCTTACGGGTCAAGGTTATGGCACGGGTGGTACG,3.66,5.06,4.67,1.1,5.31,3,0.804,1.45
ATCGAAAGGTCGACGAAGTGAGTATACACCGTTT,2.14,3.86,3.83,0.645,3.75,1.79,-0.48,0.3
CCTATTAGTTGACCATAAGGGAAACCGAAGCTCG,0.512,0.264,0.552,0.71,0.398,0.545,0.494,0.692
TCGAGTAGGTTAGGGGCACTCAGAATGGCGTCGA,0.798,0.322,0.17,0.247,0.488,0.572,0.0941,0.0717

Sequence,PBM binding z-score [1],PBM binding z-score [2],PBM binding z-score [3],PBM binding z-score [4],PBM binding z-score [5],PBM binding z-score [6],PBM binding z-score [7],PBM binding z-score [8]
CCGACTGGGGCAGAAAGGTTACCGTACCATCCGG,2.49,1.52,1.28,-0.805,1.84,1.18,-0.556,-0.155
TGTCAAAGTTCAAAGGTAACTTAAGTATCCACAC,3.71,6.26,6.11,4.5,7.54,3.6,-0.309,4.03
ACTATTAGTTGGGACGAGGGCAACCGATAGGTTG,1.37,0.644,0.82,0.0733,0.516,1.64,0.629,1.12
CGTCCAAGGTCAGAGAGGTGAGTGAATGCCGAGT,3.85,4.7,5.44,3.06,3.79,3.81,2.28,2.26
CGAACGAGGGCATGAGTTTATAGCAAATGCCGAT,1.15,1.31,1.81,3.01,1.07,1.42,0.067,4.17
TAGCCTAGGTCATTCAGGGGCCAGTGTAGAAAGC,3.6,6.11,4.75,1.83,3.15,3.58,0.809,1.58
CGTCCAAGGTCAGCAGGTTAGTGAAAGCGACGTG,4,5.37,6.05,2.64,4.17,3.57,2.06,1.76
AATATAGGGTCACTAGGCCAGAGTAGGTACGAAT,3.3,5.24,4.94,2.94,5.71,3.61,1.67,2.21
ACAGACAGGTGAGTGCAGGTAACTCAGCTGGACG,-0.104,0.091,0.426,0.222,0.412,1.69,-0.612,0.269
CCTACTGGGCCATCAGGTCACTGATATCAACGTT,2.82,2.28,2.5,-0.0787,1.54,3.34,3.44,0.813
CGTCCAAGGTCAATGCTAGGTCAGTTAAAGCATT,5.03,7.56,6.8,3.49,5.03,4.67,2.9,3.2
CTACCAAGGCGAACAAGGTCGTTGATTACTATTC,0.781,0.29,0.0992,0.854,0.744,2.38,0.72,1.38
CATACAGGGTCAGCTTGGCCAGAGTAGGGACGGC,3.06,4.12,4.29,1.58,4.13,2.85,0.515,0.849
GCTATGAGTTGAAAGGGCAACCGAATGATTCTCG,2.14,2.06,1.7,1.93,2.78,1.17,-0.184,0.754
CCTGCTAGGTCATGGTCAGCTAATCTACAGTATG,3.24,4.01,4.52,1.9,2.92,3.06,1.39,0.473
GCTTGTAGATCAAGGTTAAGAATGACTAAGCTAA,0.438,0.397,0.413,0.0922,0.859,1.08,-0.00442,-0.161
ACGATTAGTTGAGACGAGGGCAACCGATAGGTTG,0.939,0.385,0.643,-0.112,0.354,2.41,-0.196,0.605
ATCGAAAGGTCGTCAGGTGAGTATACAGAAAGGC,2.67,4.34,3.83,2.04,4.71,3,1.33,1.8
CCTTACGGGTCAAGAGGTTATAGCACGACGAGCG,3.87,6.11,4.75,0.748,6.11,2.92,0.0618,1.17
